Results taken from PubChem BioAssay (EPA / NIEHS).
Results filed as inconclusive are left out. Activity calls are given as the source filed them. The calls were made as follows: active = hit-call score of the fitted dose curve at least 0.9, where 1 is the maximum; inconclusive = response in the unintended direction; inactive = score below 0.9.

target: Oxysterols receptor LXR-beta (Homo sapiens) (UniProt P55055); assay: ATG_LXRb_TRANS: Attagene TRANS-FACTORIAL HepG2 Assay for human Liver X Receptor beta (LXRb) (AID 2282981); details: HepG2 Attagene TRANS GAL4-LXRb reporter, mRNA
Sequence (P55055 whole entry, looked up, the tested form may be a part): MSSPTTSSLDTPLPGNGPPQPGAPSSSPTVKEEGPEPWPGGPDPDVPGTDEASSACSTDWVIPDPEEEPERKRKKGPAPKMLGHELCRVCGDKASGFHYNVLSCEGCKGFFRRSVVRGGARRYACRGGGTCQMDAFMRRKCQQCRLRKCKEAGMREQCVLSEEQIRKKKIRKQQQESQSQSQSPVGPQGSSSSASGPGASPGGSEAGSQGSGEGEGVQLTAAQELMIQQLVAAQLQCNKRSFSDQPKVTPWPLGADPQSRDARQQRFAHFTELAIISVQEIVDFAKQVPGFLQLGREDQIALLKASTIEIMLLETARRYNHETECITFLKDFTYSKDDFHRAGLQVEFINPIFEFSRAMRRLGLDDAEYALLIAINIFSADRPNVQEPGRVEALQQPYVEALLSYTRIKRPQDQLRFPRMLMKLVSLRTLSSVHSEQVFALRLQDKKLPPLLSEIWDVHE
Procedure, shortened: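 HepG2 cells transiently transfected with GAL4-UAS reporter units for chimeric NR-Gal4 proteins, dosed for 24 h. Reporter transcripts measured by RT-PCR and capillary electrophoresis; gain-of-signal fitting relative to DMSO.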

Row | Structure (SMILES) | outcome
1 | CO[C@@H]1[C@H](OC(=O)NC(=O)CCl)CC[C@]2(CO2)[C@H]1[C@@]1(C)O[C@@H]1CC=C(C)C | inactive
2 | O=C(O)C1C2CCC(O2)C1C(=O)O (stereo unspecified) | inactive
3 | Oc1ccccc1Cl | inactive
4 | N#CC(Br)Br | inactive
5 | ClCCOCCCl | inactive
6 | ClC1=C(Cl)C2(Cl)C3C(Cl)C=CC3C1(Cl)C2(Cl)Cl (stereo unspecified) | inactive
7 | C1=Cc2cccc3cccc1c23 | inactive
8 | C[C@]12C=CC3=C4CCC(=O)C=C4CC[C@H]3[C@@H]1CC[C@@H]2O | inactive
9 | CN(C)[C@@H]1C(=O)C(C(N)=O)=C(O)[C@@]2(O)C(=O)C3=C(O)c4c(O)cccc4[C@@](C)(O)[C@H]3C[C@@H]12 | inactive
10 | CCN(CC)CCO | inactive
11 | Brc1ccc(Oc2ccccc2)cc1 | inactive
12 | CC(C)(C)OOC(=O)c1ccccc1 | inactive
13 | CC(O)CCO (stereo unspecified) | inactive
14 | CC(C)(OOC(C)(C)c1ccccc1)c1ccccc1 | inactive
15 | CCC(C)c1ccc(O)cc1 (stereo unspecified) | inactive
16 | C[N+](C)(C)CC1CO1 (stereo unspecified) | inactive
